# Assay outcomes as filed in PubChem BioAssay.
# An excerpt weighted towards active compounds, which were near 2.6% of everything screened.
# TLR9-MyD88 block = TLR9-MyD88 interaction inhibition. 0.21% of 340,000 active. CHO BLA complementation TLR9-MyD88, CCF4 FRET ratio. inhibition, % at 4.98 µM. Q9NR96+Q99836. AID 504734;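 active = inhibition above the mean over all tested compounds plus 3 SD, cut at about 21% in these data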;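 note: 0% = DMSO only wells and 100% = clavulanate BLA inhibitor control wells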
# PRMT1 inh = blocks human protein arginine methyltransferase 1; Q99873; recombinant PRMT1, activity-based probe fluorescence polarization; inhibition, % at 2.79 µM; 1.3% of 370,000 active;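 active = inhibition above about 21% made by adding two undisclosed values, limit read from the data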
# Exocytosis inh = lytic granule exocytosis inhibition. TALL-104 LAMP-1 surface exposure, flow cytometry; cells stimulated with thapsigargin and PMA. inhibition, % at 10 µM. 0.66% of 360,000 active;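 active = inhibition above about 55%, limit read from the data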
# NOD2-RIPK2 inh = inhibitors of human NOD2-RIPK2 interaction; O43353; CHO BLA complementation NOD2-RIPK2, CCF4 ratio; inhibition, % at 4.98 µM; 0.38% of 360,000 active; AID 624267; in the data active = inhibition above about 21%;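 note: 0% = vehicle only and 100% = reference blocker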
# ABHD5-PLIN5 inh = blocks binding of human ABHD5 to perilipin-5. Q00G26+Q8WTS1. Split G. princeps luciferase complementation, luminescence, 4 h. inhibition, % at 4 µM. 0.78% of 360,000 active. AID 602281;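 active = inhibition above the mean inhibition across every tested compound plus 3 SD, cut at about 22% in these data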;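 note: 0% = DMSO only wells and the 100% control is not disclosed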
# TLR4-MyD88 BLA = inhibitors of human TLR4-MyD88 binding; AID 861; 0.18% of 200,000 active; HeLa CL3-4 TLR4/MyD88 BLA complementation, FRET ratio; inhibition, % at 8.4 µM; O00206+Q99836; in the data active = inhibition above about 25%;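 note: 0% = vehicle and 100% = reference inhibitor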
# Target sequence (O00206 whole entry, looked up): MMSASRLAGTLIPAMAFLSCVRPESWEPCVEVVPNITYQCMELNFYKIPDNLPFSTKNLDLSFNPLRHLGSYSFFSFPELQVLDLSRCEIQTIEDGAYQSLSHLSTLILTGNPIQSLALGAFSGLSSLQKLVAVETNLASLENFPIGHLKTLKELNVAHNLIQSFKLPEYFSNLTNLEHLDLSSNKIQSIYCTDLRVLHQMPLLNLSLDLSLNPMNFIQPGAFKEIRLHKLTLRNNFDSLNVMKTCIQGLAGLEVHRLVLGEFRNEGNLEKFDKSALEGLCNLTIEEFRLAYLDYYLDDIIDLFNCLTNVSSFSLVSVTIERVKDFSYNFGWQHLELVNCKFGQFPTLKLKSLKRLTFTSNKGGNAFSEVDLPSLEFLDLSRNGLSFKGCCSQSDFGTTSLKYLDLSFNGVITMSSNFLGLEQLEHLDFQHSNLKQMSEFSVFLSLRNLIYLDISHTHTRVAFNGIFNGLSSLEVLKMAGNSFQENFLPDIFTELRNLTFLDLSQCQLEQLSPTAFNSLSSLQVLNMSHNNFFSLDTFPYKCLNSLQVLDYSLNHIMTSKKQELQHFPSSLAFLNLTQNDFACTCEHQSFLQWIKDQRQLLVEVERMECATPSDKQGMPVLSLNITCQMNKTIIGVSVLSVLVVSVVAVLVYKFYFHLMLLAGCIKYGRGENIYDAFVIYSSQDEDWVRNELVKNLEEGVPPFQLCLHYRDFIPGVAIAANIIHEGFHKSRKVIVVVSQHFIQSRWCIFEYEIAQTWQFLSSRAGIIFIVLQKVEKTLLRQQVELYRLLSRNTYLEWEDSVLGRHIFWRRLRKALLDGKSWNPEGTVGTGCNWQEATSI
# Target sequence (Q99836 whole entry, looked up): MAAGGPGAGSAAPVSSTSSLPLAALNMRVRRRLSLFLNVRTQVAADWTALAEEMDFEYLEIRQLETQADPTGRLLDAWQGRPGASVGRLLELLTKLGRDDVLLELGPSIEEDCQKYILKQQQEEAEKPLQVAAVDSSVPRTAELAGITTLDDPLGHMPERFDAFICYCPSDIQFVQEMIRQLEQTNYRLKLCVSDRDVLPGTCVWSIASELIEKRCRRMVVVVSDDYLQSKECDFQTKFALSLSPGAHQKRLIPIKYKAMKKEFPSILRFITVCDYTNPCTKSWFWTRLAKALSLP
# PRMT1 inh conf = confirmation of human PRMT1 inhibitors. 42% of 3,300 active. inhibition, % at 2.79 µM. shares compounds with PRMT1 inh. recombinant His-PRMT1, activity-based probe fluorescence polarization;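 active = mean inhibition across replicates above the hit cutoff derived for the earlier primary screen, cut at about 22% in these data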
# * = called active by the depositor; . = no result given.
SMILES,TLR9-MyD88 block,PRMT1 inh,Exocytosis inh,NOD2-RIPK2 inh,ABHD5-PLIN5 inh,TLR4-MyD88 BLA,PRMT1 inh conf
O=C(CN1CC[n+]2c(-c3ccccc3)csc21)c1ccc(Br)cc1,.,48.7*,-0.6,0.8,-8.3,.,54.6*
CCCOC(=O)c1c(NC(=O)C2C3C=CC(C3)C2C(=O)O)sc2c1CCC(C)C2 (stereo not given),1.7,51.5*,1.6,-0.4,-5.5,4.7,3.5
Cc1nnsc1S(=O)c1ccccc1Cl (stereo not given),-0.4,2.2,11.2,1.3,1.7,.,.
O=C(OC12CCCN(C1)/C(=C/c1ccncc1)C2)c1ccc(F)cc1 (stereo not given),.,1.7,.,.,.,.,.
FC(F)(F)c1ccccc1Cn1ccc2ccc(-c3ccc4ccn(Cc5ccccc5C(F)(F)F)c4c3)cc21,.,-2.1,.,.,.,.,.
Cc1ccc(-n2c(=O)cc(N3CC(C)OC(C)C3)[nH]c2=O)cc1 (stereo not given),-7.9,-0.6,0.2,1.2,19.3,-3.7,.
Cc1sc(NC(=S)NC(=O)c2ccco2)c(C#N)c1C,0.9,48.7*,0.7,-3.3,-8.3,-8.4,3.0
O=C(CCl)Nc1ncc(S(=O)(=O)c2ccc([N+](=O)[O-])cc2)s1,-15.6,33.2*,-1.4,-2.1,5.1,.,3.2
N#C/C(=C\c1ccccc1)C(=O)NNS(=O)(=O)c1cccc([N+](=O)[O-])c1,5.7,42.6*,2.1,-8.6,-6.5,.,3.9
CC(C)=C1C2C=CC1C1C(=O)N(c3ccc4c(c3)OCO4)C(=O)C21 (stereo not given),-0.2,72.7*,42.5,1.6,6.9,-1.0,5.0
O=C1c2cccnc2-c2ncccc21,6.2,1.7,0.1,-7.7,-1.4,1.9,.
Cc1cccc(C=Nc2ccc3c4c(cccc24)CC3)c1O,-4.1,36.2*,-2.9,16.2,-5.9,7.0,3.8
Fc1ccc(Nc2cncc(-c3ccsc3)c2)cc1Cl,.,25.5*,25.9,-1.6,-36.8,.,1.8
O=C(NCCc1c[nH]c2ccccc12)OCc1cn(Cc2ccccc2Cl)nn1,.,0.7,.,.,.,.,.
CSc1nnc(N2C(=O)C(O)=C(C(=O)c3ccco3)C2c2cccc(Cl)c2)s1 (stereo not given),2.9,29.6*,1.8,-7.0,-1.8,.,18.2
O=C(CN1CCCCCC1)NC(c1ccccc1)c1ccccc1,-2.8,-1.0,12.6,-1.3,1.6,.,.
Cc1nnc(SCC2=C(C(=O)O)N3C(=O)C(NC(=O)COc4ccc(F)cc4)C3SC2)s1 (stereo not given),-2.7,31.3*,3.0,-10.2,9.2,.,22.8*
Cc1c(Cc2ccccc2)[n+](=O)c2ccccc2n1[O-],14.6,1.6,-3.2,-3.4,1.1,.,.
CC(=O)N1c2ccccc2Oc2cc3ccccc3cc21,-9.4,-1.2,-2.3,4.4,-15.8,5.3,.
Nc1[nH]c(C(=O)c2ccc(Br)cc2)c(-c2ccc(F)cc2)c1C(=O)NCCc1c[nH]c2ccccc12,.,4.6,.,.,.,.,.
COc1ccccc1NS(=O)(=O)c1cc(NC(=S)NCCN2CCOCC2)ccc1N1CCOCC1,4.4,35.6*,-3.5,-5.3,2.6,7.6,57.2*
O=C(N/N=C/C=C/c1ccco1)c1cccnc1,11.9,39.4*,0.6,-7.5,19.1,-9.8,9.9
Cc1ccnc(NC(=S)N2CC3CN(c4cccc(C(F)(F)F)c4)CC3C2)c1 (stereo not given),.,25.4*,.,.,.,.,22.8*
CC(=O)NNC(=S)NC(=O)c1cccc([N+](=O)[O-])c1,7.0,48.1*,24.5,-4.2,2.8,-6.7,0.4
COc1ccc(-n2sc3c(c2=S)-c2cc(OC)ccc2NC3(C)C)cc1,0.6,-1.0,-1.0,-3.9,-11.4,7.9,.
NC(=O)NC(=O)CC1S/C(=N/N=C2\CSC(=O)N2)NC1=O (stereo not given),3.0,45.2*,-3.3,-5.2,-4.5,-6.8,33.2*
